Reference: PubChem BioAssay AID1159580 (chemical genetic matrix, 2015)
Screen size: about 5,500 compounds; about 2,000 (36%) were called active. Not shown: some 18% with an inconclusive outcome. No stated cut-off is given here; in the data, active means normalized growth mostly below about 0.91 (no sharp cut-off); inconclusive means no clear call, values can overlap the other calls; inactive means mostly above about 0.92. The list shows a part of the results.

Experiment: chemical genetic growth profiling, strain panel (AID 1159580);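 further: tested at 20 µM; growth read once vehicle control cultures reached saturation at 30 °C; 1 = growth at the plate median or of vehicle wells; lower values mean less growth of the strain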
Settings: growth OD

Measured: normalized growth

CN1CCC[C@H]1c1cccnc1
inactive: S. cerevisiae deletion strains, locus YJR075W, strain HOC1, hits give low values 0.999 | S. cerevisiae deletion strains, locus YKL009W, strain mrt4, hits give low values 0.975 | S. cerevisiae deletion strains, locus YKL068W, hits give low values 0.983 | S. cerevisiae deletion strains, locus YKL085W, strain MDH1 (second series), hits give low values 0.984 | S. cerevisiae deletion strains, locus YKL085W, strain MDH1, hits give low values 0.984 | S. cerevisiae deletion strains, locus YKL160W, strain elf1, hits give low values 1.01 | S. cerevisiae deletion strains, locus YKL190W, strain CNB1, hits give low values 1 | S. cerevisiae deletion strains, locus YKR001C, strain vps1, hits give low values 0.986 | S. cerevisiae deletion strains, locus YKR026C, strain gcn3, hits give low values 1.04 | S. cerevisiae deletion strains, locus YKR091W, strain srl3, hits give low values 1.02 | S. cerevisiae deletion strains, locus YLL001W, strain dnm1, hits give low values 1.05 | S. cerevisiae deletion strains, locus YLL026W, hits give low values 1.02 | S. cerevisiae deletion strains, locus YLL041C, strain sdh2, hits give low values 1.02 | S. cerevisiae deletion strains, locus YLR027C, strain aat2, hits give low values 1.01 | S. cerevisiae deletion strains, locus YLR039C, strain RIC1, hits give low values 0.981 | S. cerevisiae deletion strains, locus YLR058C, strain SHM2, hits give low values 0.987 | S. cerevisiae deletion strains, locus YLR102C, strain apc9, hits give low values 0.995 | S. cerevisiae deletion strains, locus YLR113W, strain HOG1, hits give low values 0.921 | S. cerevisiae deletion strains, locus YLR221C, strain rsa3, hits give low values 1.04 | S. cerevisiae deletion strains, locus YLR258W, strain gsy2, hits give low values 1.02 | S. cerevisiae deletion strains, locus YLR262C, strain YPT6 (second series), hits give low values 1.04 | S. cerevisiae deletion strains, locus YLR262C, strain YPT6, hits give low values 1.01 | S. cerevisiae deletion strains, locus YLR268W, strain sec22, hits give low values 1 | S. cerevisiae deletion strains, locus YLR320W, strain mms22, hits give low values 1.03 | S. cerevisiae deletion strains, locus YLR330W, strain CHS5, hits give low values 0.987 | S. cerevisiae deletion strains, locus YLR342W, strain FKS1 (second series), hits give low values 0.976 | S. cerevisiae deletion strains, locus YLR342W, strain FKS1, hits give low values 1.02 | S. cerevisiae deletion strains, locus YLR357W, strain rsc2, hits give low values 1.04 | S. cerevisiae deletion strains, locus YLR370C, strain arc18, hits give low values 1.03 | S. cerevisiae deletion strains, locus YLR371W, strain rom2, hits give low values 0.99 | S. cerevisiae deletion strains, locus YLR384C, strain iki3, hits give low values 1.04 | S. cerevisiae deletion strains, locus YLR418C, strain cdc73, hits give low values 1.02 | S. cerevisiae deletion strains, locus YML016C, strain PPZ1, hits give low values 0.99 | S. cerevisiae deletion strains, locus YML032C, strain rad52, hits give low values 0.999 | S. cerevisiae deletion strains, locus YML120C, strain ndi1, hits give low values 1.03 | S. cerevisiae deletion strains, locus YML124C, strain tub3, hits give low values 0.992 | S. cerevisiae deletion strains, locus YMR058W, strain fet3, hits give low values 1.03 | S. cerevisiae deletion strains, locus YMR078C, strain ctf18, hits give low values 0.979 | S. cerevisiae deletion strains, locus YMR125W, strain sto1, hits give low values 1.05 | S. cerevisiae deletion strains, locus YMR129W, hits give low values 1.04 | S. cerevisiae deletion strains, locus YMR205C, strain PFK2, hits give low values 1.03 | S. cerevisiae deletion strains, locus YMR223W, strain ubp8, hits give low values 0.978 | S. cerevisiae deletion strains, locus YMR231W, strain pep5, hits give low values 1.03 | S. cerevisiae deletion strains, locus YMR263W, strain SAP30, hits give low values 1.02 | S. cerevisiae deletion strains, locus YMR307W, strain GAS1, hits give low values 0.946 | S. cerevisiae deletion strains, locus YNL067W, strain RPL9B, hits give low values 1.02 | S. cerevisiae deletion strains, locus YNL071W, strain lat1, hits give low values 1.04 | S. cerevisiae deletion strains, locus YNL128W, strain TEP1, hits give low values 1.02 | S. cerevisiae deletion strains, locus YNL153C, strain GIM3, hits give low values 1.02 | S. cerevisiae deletion strains, locus YNL183C, strain NPR1, hits give low values 0.938 | S. cerevisiae deletion strains, locus YNL209W, strain ssb2, hits give low values 1.03 | S. cerevisiae deletion strains, locus YNL233W, strain BNI4, hits give low values 1.01 | S. cerevisiae deletion strains, locus YNL248C, strain rpa49, hits give low values 1.03 | S. cerevisiae deletion strains, locus YNL250W, strain rad50, hits give low values 0.988 | S. cerevisiae deletion strains, locus YNL271C, strain bni1, hits give low values 0.985 | S. cerevisiae deletion strains, locus YNL298W, strain CLA4, hits give low values 1 | S. cerevisiae deletion strains, locus YNL307C, strain MCK1, hits give low values 1 | S. cerevisiae deletion strains, locus YNL322C, strain KRE1 (second series), hits give low values 1.04 | S. cerevisiae deletion strains, locus YNL322C, strain KRE1, hits give low values 0.992 | S. cerevisiae deletion strains, locus YNR049C, strain mso1, hits give low values 1.02 | S. cerevisiae deletion strains, locus YNR052C, strain pop2, hits give low values 0.972 | S. cerevisiae deletion strains, locus YOL006C, strain TOP1, hits give low values 0.988 | S. cerevisiae deletion strains, locus YOL012C, strain htz1 1.12 | S. cerevisiae deletion strains, locus YOL147C, strain pex11, hits give low values 0.996 | S. cerevisiae deletion strains, locus YOR001W, strain rrp6, hits give low values 1.02 | S. cerevisiae deletion strains, locus YOR061W, strain CKA2, hits give low values 0.999 | S. cerevisiae deletion strains, locus YOR069W, strain VPS5, hits give low values 0.988 | S. cerevisiae deletion strains, locus YOR070C, strain gyp1, hits give low values 1.02 | S. cerevisiae deletion strains, locus YOR080W, strain dia2, hits give low values 1.03 | S. cerevisiae deletion strains, locus YOR083W, strain WHI5, hits give low values 1.02 | S. cerevisiae deletion strains, locus YOR106W, strain vam3, hits give low values 1.07 | S. cerevisiae deletion strains, locus YOR136W, strain idh2, hits give low values 0.988 | S. cerevisiae deletion strains, locus YOR144C, strain elg1, hits give low values 0.993 | S. cerevisiae deletion strains, locus YOR184W, strain ser1, hits give low values 0.959 | S. cerevisiae deletion strains, locus YOR231W, strain MKK1, hits give low values 0.952 | S. cerevisiae deletion strains, locus YOR265W, strain rbl2, hits give low values 1.03 | S. cerevisiae deletion strains, locus YOR270C, strain vph1, hits give low values 1.12 | S. cerevisiae deletion strains, locus YOR290C, strain snf2, hits give low values 1.02 | S. cerevisiae deletion strains, locus YOR316C, strain cot1, hits give low values 0.989 | S. cerevisiae deletion strains, locus YPL051W, strain arl3, hits give low values 1.01 | S. cerevisiae deletion strains, locus YPL055C, strain LGE1, hits give low values 1.04 | S. cerevisiae deletion strains, locus YPL078C, strain atp4, hits give low values 1.03 | S. cerevisiae deletion strains, locus YPL106C, strain sse1, hits give low values 1 | S. cerevisiae deletion strains, locus YPL240C, strain hsp82, hits give low values 1.03 | S. cerevisiae deletion strains, locus YPL241C, strain CIN2, hits give low values 0.996 | S. cerevisiae deletion strains, locus YPL256C, strain CLN2, hits give low values 0.943 | S. cerevisiae deletion strains, locus YPR119W, strain clb2, hits give low values 1 | S. cerevisiae deletion strains, locus YPR141C, strain kar3, hits give low values 0.968 | S. cerevisiae deletion strains, locus YPR163C, strain tif3, hits give low values 0.999 | S. cerevisiae deletion strains, locus YPR167C, strain met16, hits give low values 0.99 | S. cerevisiae deletion strains, strain wtn01, hits give low values 0.998 | S. cerevisiae strains, strain wild type, hits give low values 0.999
